A selection: hits, their analogues and other compounds. The true share with any hit is near 2.4%.
PINK1 expr mod – PINK1 expression modulation; PINK1 immunofluorescence, high-content cytometry, 24 h; Potency, µM (doses to about 76.6 µM), without a hit: at the top dose activation (PINK1 increase), actives largely listed as activators; actives 0.2% (n = 410,000); AID 624263; active = well fitted activation curve with a large enough effect; inconclusive = small, poorly fitted or top-dose-only effect; cell line not stated here; also: % of control where 0% means no effect; nearly all actives have a fitted effect of over 65% in size
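Stable cell line, 250 cells/well, 12 h attachment; compounds pinned at 5 concentrations, 24 h; CCCP control. Fixed with nuclear dye, primary antibodies 12 h at 10 degrees C, secondary plus cell stain; laser-scanning cytometer read.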
A549 tox – counter-screen for Nrf2 inhibitors: cytotoxicity in A549 cells; A549 ARE-Fluc cells, CellTiter-Fluor viability, 18-24 h; Potency, µM (top dose mostly 46 µM), for the others: at the highest dose activity change, negative = cytotoxicity, most hits filed as inhibitors; actives 0.16% (n = 390,000); AID 504648; also: % is scaled to controls: 0 for no effect and ±100 for the full control effect
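A549 ARE_Fluc cells in 5% FBS OPTI-MEM were exposed to compounds in concentration-response for 18-24 h at 37 deg C. Viability was read by CellTiter-Fluor fluorescence (Ex 405/Em 525) after 30 min, before the luciferase read.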
Nrf2 inh – inhibitors of Nrf2 signaling; Potency, µM (highest dose often 46 µM), without a hit: top-dose activity change, negative = inhibition, hits mostly inhibitors; A549 ARE-Fluc reporter, luciferase luminescence, 18-24 h; actives 2.1% (n = 360,000); also: % is scaled to controls: 0 for no effect and ±100 for the full control effect; nearly all actives have a fitted effect of over 60% in size
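Nrf2 activity is the BugLite luminescence, read 15 min after reagent at room temperature, following CellTiter-Fluor cytotoxicity readout (30 min, 37C). Compound titrations were applied for 18-24 h to 5000 A549 ARE_Fluc cells/well in 5% FBS OPTI-MEM.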
Epigenetic reg – regulators of epigenetic silencing causing reporter derepression in mouse cells; murine LDR cells, GFP reporter derepression, 30 h; Potency, µM (titrated, usually from 53.9 µM), for inactives: at the top dose GFP activation, hits mostly activators; actives 0.2% (n = 280,000); AID 1865; also: % of control where 0% means no effect; nearly all actives have a fitted effect of over 60% in size
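Murine LDR cells bearing a silenced CMV-driven GFP reporter were exposed to compound for 30 h at 37 C. After PBS washes, GFP-positive cells (20-120 um objects) counted by laser-scanning microplate cytometry.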
Nrf2 ARE act – activates Nrf2 signaling; AREc32 ARE-luciferase reporter (MCF7-derived line), luminescence, 24 h; AID 624171; actives 0.31% (n = 410,000); Potency, µM (titrated, usually from 46.1 µM), inactives show at the top dose activation, actives largely listed as activators; also: % of control where 0% means no effect; nearly all actives have a fitted effect of over 65% in size
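ARE activation measured as luciferase luminescence (Steady-Glo, 30 min RT) in AREc32_Fluc cells after 24 hr compound exposure at 37 deg C, 5% CO2; cells seeded overnight at 1000/well in OPTI-MEM, 5% FBS.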
The depositor's hits bear a star; ? = inconclusive; . = not tested or not shown; ! = a repeat was not active; [ ] = dose if it differs, or a comment. Unless noted, calls follow the shape of the dose curve; as a rule, active = well fitted curve in the direction sought with a large enough effect; inconclusive = small, poorly fitted or top-dose-only effect, or another doubt; inactive = no such curve, though single readings can be large; an effect the other way counts as inactive or inconclusive. Potency is read from the fitted curve at half-maximal effect.

SMILES | PINK1 expr mod | A549 tox | Nrf2 inh | Epigenetic reg | Nrf2 ARE act
O=C(O)C1=C[C@H](c2csc3ccccc23)C[C@H](OCc2ccc(CO)cc2)O1 | 1.6% | -2.0% | -11.3% | 0.0% | -0.3%
CN(C)c1ccc(S(=O)(=O)N2CCC(Cc3ccccc3)CC2)cn1 | 4.5% | -4.1% | 20.6µM* | . | -0.3%
Cn1c(=O)c2c(nc(N/N=C/c3ccc(OC(=O)c4ccco4)cc3)n2Cc2ccccc2)n(C)c1=O | 2.8% | -19.7% | 16.4µM* | -1.8% | 3.6%
CC(C)(C)NC(=O)c1ccc2c(c1)C1C3CCC(C3)C1C(c1ccccc1)N2 (stereo unspecified) | 3.0% | 12.5% | -3.4% | -1.0% | 0.2%
COc1ccc(CNC(=O)c2cc(COc3c(F)cccc3F)on2)cc1OC | 5.8% | -15.3% | 25.9µM* | 4.1% | 0.3%
C/C(=N\Nc1ccc(S(=O)(=O)Nc2ccccc2)cc1[N+](=O)[O-])c1ccncc1 | . | . | . | -0.8% | .
O=C(NCc1cccnc1)c1ccc(COc2ccc(Cl)cc2)cc1 | 0.6% | -7.2% | 23.1µM* | -0.6% | 3.2%
COc1cccc(C(=O)NCC2Cc3cccc(-c4cccnc4)c3O2)c1 (stereo unspecified) | 0.0% | . | . | . | .
C=CCNc1nc(N)c([N+](=O)[O-])c(Nc2ccccc2OC)n1 | 0.3% | -19.4% | 20.6µM* | . | 1.8%
COC(=O)c1cccc(Nc2c3c(nc4ccccc24)CCC3)c1 | 23.3% | -27.3% | 23.1µM* | . | 0.2%
CN(C)c1ccc(/C=C/c2cc[n+](C)c3ccc4ccccc4c23)cc1 | 4.47µM* | . | . | . | .
COc1ccc(C2Nc3ccccc3C(=O)N2Cc2ccccc2)cc1COc1ccc([N+](=O)[O-])cc1 (stereo unspecified) | 1.2% | 2.9% | -14.8% | . | .
Cc1cc(C(=O)CSc2nnc(-c3cccs3)n2Cc2ccccc2)c(C)n1C | -0.9% | -7.9% | 6.2% | -3.0% | 0.5%
COCCCCOc1cc2nc(N3CCCN(C)CC3)nc(NC3CCN(C)CC3)c2cc1OC | -0.3% | . | . | . | .
COc1ccc(C#CC2=CC(=O)CC(C)(C)C2)cc1 | 0.3% | . | . | . | 12.6µM*
Cc1cnc(-n2ncc(C(=O)NCC3COCCO3)c2C2CC2)nc1-c1cccs1 (stereo unspecified) | 1.1% | . | . | . | .
CCN1CCN(c2nc(Nc3cccc(OC)c3)nc(N)c2[N+](=O)[O-])CC1 | 7.2% | ? | -6.8% | . | 2.7%
O=C(CSCc1nc2ccccc2[nH]1)Nc1ccc2ccccc2c1 | 3.6%[38.3 µM] | 1.2% | 0.4% | 0.0% | 0.1%
CCN(CC)CCn1c2ccccc2c2cnc(N)c(C#N)c21 | -6.6% | ? | 5.17µM* | -1.0% | 12.3%
CC(=O)c1c(C)[nH]c(C(=O)COc2ccc(C#N)cc2)c1C | 8.8% | -14.1% | 11.6µM* | 11.4% | 0.5%
Cc1c(C(=O)N2CC[C@@H]3CCCC[C@H]3C2)sc2ncnc(NCCc3ccccn3)c12 | 2.3% | . | . | . | .
CCn1c(SCC(=O)Nc2nc3ccc(C)cc3s2)nc2c(c1=O)SC(C)C2 (stereo unspecified) | -0.4% | ? | 18.4µM* | -1.6% | 3.1%
O=C(COC(=O)CCC(=O)c1ccc(F)cc1)Nc1cccc(S(=O)(=O)N2CCOCC2)c1 | -0.3% | -1.5% | 0.7% | -3.0% | 0.1%
Cc1nc2nncn2c(NCc2ccc(F)cc2)c1C | 0.3% | 0.2% | 8.2µM* | -1.6% | 3.3%
Cc1cc(C)cc(-c2nc(-c3ccncc3)no2)c1 | 11.5% | 0.9% | ? | -0.2% | 0.4%
SMILES | PINK1 expr mod | A549 tox | Nrf2 inh | Epigenetic reg | Nrf2 ARE act
COc1ccc(/C(N)=N/OC(=O)Cc2ccc(OC)c(OC)c2)cc1 | . | -13.4% | 14.6µM* | 2.1% | 0.7%
CC(C)Cc1ccc(C(C)C(=O)Nc2cccnc2)cc1 (stereo unspecified) | 0.2% | -9.6% | 6.51µM* | . | 0.5%
CC(C)c1c(C(=O)N(C)C2CCN(C)CC2)cnn1-c1nccc(-c2ccco2)n1 | 1.9% | . | . | . | .
COc1cc(C(=O)Nc2cccc(S(=O)(=O)N3CCCC3)c2)c([N+](=O)[O-])cc1OC | -0.6% | -1.9% | -1.0% | . | -0.6%
O=C(Cc1csc(-c2ccc(Cl)cc2)n1)Nc1cccc(S(=O)(=O)NC2=NCCC2)c1 | 0.5% | ? | 23.1µM* | . | 0.8%
Cc1cc(C)cc(C(=O)OCC(=O)Nc2cccc(S(=O)(=O)NC3=NCCCCC3)c2)c1 | 0.7% | ? | 23.1µM* | 1.3% | 1.5%
COc1cccc(C2c3c(ncn(-c4ccc(F)cc4)c3=N)Oc3ccc4ccccc4c32)c1 (stereo unspecified) | . | -20.8% | ? | . | .
CCC(=O)N1CCc2cc(Br)cc(S(=O)(=O)CCC(=O)N3CCN(c4cccc(C)c4)C(C)C3)c21 (stereo unspecified) | 0.8% | ? | 4.7%[9.27 µM] | 0.3% | 7.1%
CC(C)c1c(C(=O)NCc2cccnc2)cnn1-c1nccc(-c2cccs2)n1 | 0.0% | . | . | . | .
CCN(CC)c1ccc(/C=N/NC(=O)c2cccc(S(=O)(=O)N3CCOCC3)c2)cc1 | 0.5% | -19.9% | ? | 0.0% | 3.9%
O=C(C[n+]1cccc2cc(Cl)ccc21)c1ccc2c(c1)CCCC2 | 0.9% | . | . | . | .
CCN(CC)S(=O)(=O)c1cc(NC(=O)CSc2n[nH]c(N)n2)ccc1C | 1.2% | -1.8% | -6.6% | . | -0.1%
O=[N+]([O-])c1cccc(S(=O)(=O)NCc2ccncc2)c1 | -0.8% | ? | 7.31µM* | . | -0.4%
COc1cccc(C2C=C(c3ccc(OC)cc3OC)Nc3nnnn32)c1 (stereo unspecified) | 6.5% | ? | 18.4µM* | 1.6% | 3.4%
CC1(C(=O)N2CCN(c3ccc([N+](=O)[O-])cc3)CC2)CC1(Cl)Cl (stereo unspecified) | 0.6% | -24.8% | 18.4µM* | . | 2.9%
O=C(N/N=C/c1c(Cl)cccc1Cl)c1ccccc1F | 0.1% | 7.1% | ? | 6.0% | 5.01µM*
O=C1NC[C@@H](Cc2cccc3ccccc23)N(CC2(c3ccccc3)CC2)C1=O | -0.2% | ? | 20.6µM* | 0.6% | 3.6%
COc1ccc2cc3cc(C(=O)NCCN4CCN(c5ccccc5F)CC4)oc3nc2c1 | 0.0% | ? | 18.4µM* | -1.1% | 0.0%
COc1ccc2c(Cl)c(C(=O)NN)sc2c1 | . | -3.4% | 14.6µM* | 0.0% | -0.6%
CCSC1=N/C(=C\C=C2/Oc3ccccc3N2CC)C(=O)S1 | 18.5% | ? | ? | 11.2µM* | 1.7%
Cc1cc2n(n1)CCC(=O)N2Cc1ccc(C(=O)Nc2ccc(Br)c(C)c2)cc1 | 10.3% | 13.2% | ? | -0.7% | 14.2%
CC(C)CCNc1nc2c(S(=O)(=O)c3ccc(Br)cc3)nnn2c2ccsc12 | 1.8% | -1.9% | 0.8% | -1.0% | 0.2%
C=CC[C@@H]1C=C[C@H](O/N=C(\C)CCN2CCc3nc(-c4ccccc4)c(-c4ccccc4)cc3C2)[C@H](CO)O1 | . | . | . | 1.1%[10.1 µM] | .
COc1cc(OC)cc(C(=O)/C=C2\Sc3ccccc3N2C)c1 | -1.5% | -1.1% | 17.4% | ? | 3.2%

Bioassay records from PubChem BioAssay.
